Shown are actives, neighbours in structure and some others; about 1.6% of the full set was active somewhere.
KCNQ2 inh = rat KCNQ2 potassium channel inhibitors, primary screen, cell-based, CHO-K1, FluxOR thallium flux, B-score | 20 min; hits give low values | B-score at 10 µM | 310,000 compounds, 1.1% hits | AID 2156, 2009;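 active = fluorescence ratio B-score at most minus 3 library SDs, with starting brightness B-score within 2 library SDs, cut at about -5.5 in these data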
Target sequence (O88943 whole entry, looked up): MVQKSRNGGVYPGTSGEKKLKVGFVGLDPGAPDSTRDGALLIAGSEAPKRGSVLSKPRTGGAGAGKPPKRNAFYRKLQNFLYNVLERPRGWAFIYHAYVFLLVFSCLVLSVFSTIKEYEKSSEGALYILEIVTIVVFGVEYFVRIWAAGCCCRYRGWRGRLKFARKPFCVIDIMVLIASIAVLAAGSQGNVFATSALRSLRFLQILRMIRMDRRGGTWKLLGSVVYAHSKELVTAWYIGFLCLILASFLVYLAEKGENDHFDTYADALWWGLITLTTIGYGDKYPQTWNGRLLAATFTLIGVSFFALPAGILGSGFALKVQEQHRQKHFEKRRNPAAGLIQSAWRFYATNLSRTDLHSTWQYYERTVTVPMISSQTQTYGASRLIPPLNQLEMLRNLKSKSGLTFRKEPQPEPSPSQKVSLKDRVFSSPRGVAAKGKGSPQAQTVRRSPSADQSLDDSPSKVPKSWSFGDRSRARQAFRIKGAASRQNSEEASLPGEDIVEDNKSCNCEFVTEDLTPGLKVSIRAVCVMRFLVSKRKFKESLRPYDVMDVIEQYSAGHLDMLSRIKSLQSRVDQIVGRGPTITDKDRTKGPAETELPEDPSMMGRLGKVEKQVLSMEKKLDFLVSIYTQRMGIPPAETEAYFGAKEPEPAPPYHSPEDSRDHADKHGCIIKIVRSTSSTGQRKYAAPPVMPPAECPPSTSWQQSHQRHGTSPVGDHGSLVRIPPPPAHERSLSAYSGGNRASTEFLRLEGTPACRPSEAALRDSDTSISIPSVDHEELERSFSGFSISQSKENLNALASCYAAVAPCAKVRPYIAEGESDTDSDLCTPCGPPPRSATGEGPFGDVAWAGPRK
KCNQ2 enhance = potentiators of rat KCNQ2 potassium channel; CHO-K1 KCNQ2, FluxOR thallium flux fluorescence; hits give high values; B-score at 10 µM; 310,000 compounds, 0.54% hits; AID 2239, 2010;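 active = fluorescence ratio B-score at least 3 SD of library B-scores, with initial fluorescence B-score within 3 of them, cut at about 5.3 in these data; same plate scores as AID 2156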;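 also: B-score of peak minus minimum over baseline fluorescence ratio after K+ and Tl+ stimulus; positive B-score means potentiation of KCNQ2 with more thallium influx and brighter signal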
* hit, by the source's call; i = inactive; / = no result shown.

SMILES	KCNQ2 inh	KCNQ2 enhance
C=C[C@@]1(C)CC(=O)[C@]2(O)[C@@]3(C)[C@@H](O)CCC(C)(C)[C@@H]3[C@H](OC(C)=O)[C@H](O)[C@@]2(C)O1	i	5.14
CC(C)(C)C(=O)OCc1nc(-c2ccc(C(F)(F)F)cc2)cs1	-5.59*	-5.59
CC1=Nc2ccccc2N=C(NC(=O)CN2CCN(c3ccccc3)CC2)C1c1ccccc1 (configuration not stated)	-6.53*	-6.53
CC(=O)Nc1ccc(NC(=O)CSc2nnc(NC(=O)c3ccc(Br)o3)s2)cc1	i	0.06
COc1ccc(CN(C)CC(=O)Nc2cccc3ccccc23)cc1F	-5.83*	-5.83
O=C(Nc1ccnn1C1CCN(C(=O)c2cccc(Cl)c2)CC1)C1CCOC1 (configuration not stated)	i	1.32
S=c1nc(C2CCCCC2)[nH]c2ccccc12	i	/
COc1cccc(N2CCN(C(=O)/C=C/c3ccco3)CC2)c1	i	0.51
O=C(Nc1ccc(Oc2ccc(NC(=O)c3ccco3)c(NC(=O)c3ccco3)c2)cc1)c1ccco1	i	0.23
CCN1CCN(CC(=O)Nc2c(OC)cccc2OC)CC1	i	0.12
CCCCCC(=O)Nc1ccc(-c2csc(N)n2)cc1	i	0.48
COc1ccc(S(=O)(=O)N(C)CC(=O)N2CCCC2)cc1OC	i	/
CCCCNC(=S)NC(C)(C)CO	i	/
CC1(C)CC(=O)C2=C(C1)N(c1ccc(F)cc1)C(=O)CC2c1ccsc1 (configuration not stated)	i	/
CN1CCN(S(=O)(=O)c2cccc(C(=O)Nc3cc(C(F)(F)F)ccc3N3CCCC3)c2)CC1	i	/
CCNS(=O)(=O)c1ccc(CCC(=O)N2CCN(c3ccccc3F)CC2)cc1	i	/
Cc1ccccc1Cn1nnc(-c2ccc(F)cc2)n1	i	/
Cc1cc(=O)[nH]c2ccc(Cl)cc12	i	0.91
CC1(C)C[C@@H](O)CC2(C1)C[C@]1(C)CC(O)[C@H]2C(C)(C)C1 (some centres not stated)	i	1.43
O=c1cc(NCc2ccccc2)[nH]c(=O)[nH]1	i	0.53
Cn1c(CNC(=O)c2ccco2)nnc1SCC(=O)N1CCN(c2ccccc2F)CC1	i	/
COc1ccccc1OCCCOc1c(Cl)cc(C)cc1Cl	i	0.23
COc1ccc(C(=O)CCC(=O)N2CCN(c3ccc(C)cc3)C(C)C2)cc1 (configuration not stated)	i	0.2
COc1ccc(OC)c(C(=O)NC2CCSc3ccccc32)c1 (configuration not stated)	i	/
CCOC(=O)c1c(NC(=O)c2ccco2)sc2c1CCCCC2	i	2.35
SMILES	KCNQ2 inh	KCNQ2 enhance
CCC1(c2ccc(Cl)cc2)NC(=S)N(c2ccccc2)N1 (configuration not stated)	i	11.1*
CC(=O)Nc1ccc(S(=O)(=O)N2CCc3cc4c(cc3C2)OCCCO4)cc1	i	0.1
COc1cc2c(cc1OC)C(C(=O)Nc1ccc(F)c(Cl)c1)CC(=O)N2 (configuration not stated)	i	/
O=C(c1cccc(Cl)c1)N1CCC(=O)N(C(COCc2ccccc2)Cc2ccccc2)CC1 (configuration not stated)	-5.8*	-5.8
O/N=C/c1ccc2ccccc2n1	i	/
CC(=O)Nc1ccc(NC(=O)C(C)Oc2ccc(Cl)cc2Cl)cc1 (configuration not stated)	i	0.1
COc1ccc(C(=O)N(CCc2ccccc2)Cc2cccs2)c(OC)c1	i	/
CC1CCCCN1C(=O)c1cc2nc(-c3ccccc3)cc(-c3ccccc3)n2n1 (configuration not stated)	-5.71*	-5.71
CCS(=O)(=O)c1ccc(C(=O)Nc2ccccc2OC)c(Cl)c1Cl	i	2.9
Cc1ccc(OCCNC(=O)c2ccc3ccccc3n2)cc1	i	/
Clc1ccc(-c2nnc(-c3ccccc3)c(N3CCSCC3)n2)cc1	-6*	-6
CN(C(=O)CC1C(=O)NCCN1Cc1cccc(C(F)(F)F)c1)C1CCOCC1 (configuration not stated)	i	0.43
Cc1ccc(N=Cc2cc(Cl)cc(Cl)c2O)nc1	i	12.4*
CC(=O)/C(CN1CCCCC1)=N\O	i	/
O=C(Nc1cccc(Cl)c1N1CCCC1)c1ccc(Br)o1	-7.9*	-7.9
CN(C)c1ccc(C=NC(CO)C(O)c2ccc([N+](=O)[O-])cc2)cc1 (configuration not stated)	i	/
CCCCn1c(N)c(N(CC(C)C)C(=O)c2ccc(N3C(=O)CCC3=O)cc2)c(=O)[nH]c1=O	i	0.49
Cc1cc(NC(=O)COC(=O)c2cc([N+](=O)[O-])ccc2N2CCOCC2)ccc1Br	i	/
CC(=O)O[C@@H]1[C@@H](O)[C@@H](O)[C@H](Oc2c(-c3ccc(O)cc3)oc3c(CC=C(C)C)c(O)cc(O)c3c2=O)O[C@H]1C	-10.1*	-10.1
Cc1ccc(OC(=O)C(C)c2cccc(C(=O)c3ccccc3)c2)cc1 (configuration not stated)	i	/
C=CCNC(=S)NNC(=O)c1ccc([N+](=O)[O-])cc1	i	/
Cc1ccc(S(=O)(=O)N2CCC(=O)N(C(COCc3cccc(C)c3)Cc3ccccc3)CC2)cc1 (configuration not stated)	-6.45*	-6.45
CCN1C(=O)/C(=C/c2ccc(C)s2)SC1=Nc1ccc(OC)cc1	-6.31*	-6.31
Cc1ccc(NC2=NCC(=O)N2Cc2cccs2)cc1C	i	0.74
O=C(NCc1ccc2c(c1)OCO2)C1CCN(S(=O)(=O)c2ccc(Br)s2)CC1	i	17.4*
SMILES	KCNQ2 inh	KCNQ2 enhance
COc1ccc(N(C)C(=O)CCC(=O)Nc2ccc3nc(N4CCOCC4)cc(C)c3c2)c(OC)c1	-7.79*	-7.79
COc1cc2c(cc1NC(=O)/C=C/c1ccc([N+](=O)[O-])cc1)oc1ccccc12	i	5.61*
Cc1ccc(N2C(=O)[C@@H]3[C@H](C2=O)C2c4ccccc4C=CN2[C@@H]3C(=O)c2ccco2)c(C)c1 (some centres not stated)	-6.39*	-6.39
COc1ccc2nc(C)c3c(c2c1)OC(C(C)(Cl)Br)C3 (configuration not stated)	i	/
COC(=O)C1C(O)=C(C=Nc2cccc3ccccc23)C(=O)CC1(C)C (configuration not stated)	-5.97*	-5.97
COc1ccc(C)cc1NC(=O)CCNC(=O)c1ccco1	i	0.11
COc1ccc(-c2nc(=S)[nH][nH]2)cc1	-8.38*	-8.38
CCc1ccc(C(=O)Nn2c(C)nc3ccccc3c2=O)cc1	i	1.35
COc1cccc(NS(=O)(=O)NC(=O)c2cn(C)c3ccccc23)c1	i	/
COc1ccc(S(=O)(=O)N2CCN(C(=O)NCc3ccc(C)cc3)CC2)cc1	i	0.2
CC(C)Oc1cc(C(=O)NC2CCCCC2)c2ccccc2n1	-6.03*	-6.03
CC(C)(C)C(=O)Nc1c2c(nn1-c1ccc(F)cc1)CSC2	i	0.03
N#Cc1c(-c2ccccc2F)cc(C2CC2)nc1SCC(=O)c1cccs1	i	11.7*
O=C(NCCCOc1cccc(CN2CCCCC2)c1)c1ccc(Cl)c(Cl)c1	i	/
Cc1cc2c(cc1S(=O)(=O)NCCc1ccccc1)NC(=O)CO2	i	1.77
COC(=O)C1=C(C)C(c2ccc(OC)cc2OC)NC(=O)N1 (configuration not stated)	i	/
Cc1ccc2[nH]c(C(=O)N3CCN(C(c4ccccc4)c4ccccc4)CC3)cc2c1	-5.8*	-5.8

Assay outcomes as filed in PubChem BioAssay.
